# Experimental data as given in the supplement of paper PMC7858590.
# ± gives the standard deviation of the averaged measurements. The full ranking holds about 3,800 compounds; the median of “cell shape (eccentricity) Z-score vs DMSO control” is about 1.1, and the lowest 2% start at about -4.7. What follows is part of a selection rich in the lowest values, with near analogues and random picks from the rest.
# System: human monocyte-derived macrophages (M0)
# Assay: cell shape (eccentricity) Z-score vs DMSO control; higher = more elongated, M2-like morphology
# Details: 20 µM; 24 h; macrophage state: M0 (M-CSF)
# Description: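 Primary human monocyte-derived macrophages (M-CSF differentiated, pooled from 4 donors, 5000 cells/well in 384-well plates) were treated with each compound at 20 uM for 24 h, then fixed and stained with phalloidin/DAPI and imaged on an Opera Phenix (6 fields, about 1000 cells/well). Cell eccentricity was measured with CellProfiler, and a Z-score (t-test) was computed against 4 DMSO control wells in the same row. Negative values mean round (M1-like) cells and positive values mean elongated (M2-like) cells; the paper's hit cutoffs are Z <= -4 (M1) and Z >= 6 (M2). Scale: negative = round, M1-like.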
row,Compound,cell shape (Z-score)
1,C=C1C(=O)O[C@H]2C1CCC(C)=C1C(=O)C=C(C)[C@@H]12 (stereo partly drawn),-3.7
2,CC(=O)O[C@@H]1CC2C(C)(C)C(=O)CC[C@]2(C)C2CC[C@@]3(C)[C@H](c4ccoc4)OC(=O)C4OC43[C@@]21C (stereo partly drawn),-5.48
3,COCCCOc1ccnc(CS(=O)c2nc3ccccc3[nH]2)c1C (stereo not drawn),-6.29
4,CCCCCCCCc1ccc(-c2ccc(C(=O)O)cc2)cc1,7.84
5,O=C(/C=C/c1ccccc1)CC(O)CCc1ccccc1 (stereo not drawn),-0.2
6,C[C@@H](NC(=O)/C(C#N)=C\c1ccc(O)c(O)c1)c1ccccc1,0.038
7,COC(=O)Nc1nc2cc(SC(C)C)ccc2[nH]1,-4.88 ± 0.16
8,COc1cc(C)c2c(c1C=O)Oc1c(c(C)c(O)c3c1C(O)OC3=O)OC2=O (stereo not drawn),-1.59
9,CC(C)(C)c1ccc(S(=O)(=O)NCc2ccc(C(=O)Nc3cccnc3)cc2)cc1,1.14
10,CC(=O)O[C@H]1CC[C@@]2(C)C(C[C@@H](OC(C)=O)[C@]3(C)C2CC[C@@]2(C)[C@H](c4ccoc4)OC(=O)[C@H]4O[C@]423)C1(C)C (stereo partly drawn),-2.07
11,COc1cc(/C=C/C(=O)O[C@H]2CC[C@]34CC35CC[C@]3(C)[C@@H](C(C)CCC=C(C)C)CC[C@@]3(C)C5CCC4C2(C)C)ccc1O (stereo partly drawn),-1.25
12,COc1cc(C)c(C(=O)O[C@H]2[C@@H](OC(C)=O)[C@H](n3ccc(=O)[nH]c3=O)O[C@@H]2CO)c(OC)c1,1.91 ± 0.92
13,CCCCCC1C(=O)O/C(=C\C(=O)O)C1=O (stereo not drawn),-1.15
14,O=C(O)/C=C/c1ccccc1O[C@@H]1O[C@H](CO)[C@@H](O)[C@H](O)[C@H]1O,1.56
15,COc1c2c(cc3occ(-c4ccc5c(c4)OCO5)c(=O)c13)OC(C)(C)C=C2,1.71
16,CC(C)CC1NC(=O)C(C)NC1=O (stereo not drawn),-5.83
17,CC(=O)O[C@H]1C[C@@H](OC(C)=O)C(C)(C)C2C[C@@H](OC(C)=O)[C@]3(C)C(CC[C@@]4(C)[C@H](c5ccoc5)OC(=O)[C@H]5O[C@]543)[C@]21C (stereo partly drawn),-2.55
18,C=C1CCC[C@]2(C)CC[C@@](O)(C(=C)C(=O)O)C[C@@H]12,-0.504
19,C[C@@H]1O[C@@H](O[C@@H]2[C@@H](O)[C@H](O[C@@H]3[C@@H](O)[C@@H](O)[C@H](O[C@H]4[C@H](OC(=O)[C@]56CCC(C)(C)C[C@H]5C5=CCC7[C@@]8(C)C[C@H](O)[C@H](O[C@@H]9O[C@H](C(=O)O)[C@@H](O)[C@H](O)[C@H]9O)[C@@](C)(CO)C8[C@H](O)C[C@@]7(C)[C@]5(C)C[C@H]6O)OC[C@H](O)[C@@H]4O)O[C@H]3C)OC[C@H]2O)[C@H](O)[C@H](O)[C@H]1O (stereo partly drawn),0.295
20,CCN1C(=CC=Cc2ccc3ccccc3[n+]2CC)C=Cc2ccccc21,-7.46

row,Compound,cell shape (Z-score)
1,O=C(NOCC(O)CO)c1cc(Br)c(F)c(F)c1Nc1ccc(I)cc1F (stereo not drawn),-0.375
2,CC(C)=CCc1c(O)cc(O)c2c1OC(c1ccc(O)c(O)c1)CC2=O (stereo not drawn),1.24
3,CCC1(c2ncc[nH]2)Cc2ccccc2O1 (stereo not drawn),1.92
4,CC1(C)C(=O)C=C[C@@]2(C)C1C=C[C@]1(C)C2CC[C@@]2(C)[C@H](c3ccoc3)OC(=O)[C@H]3O[C@]321 (stereo partly drawn),7.92
5,CCCCCCCCC(=O)NCc1cc(OC)c(O)cc1I,0.93
6,C[C@@H](C1=C(CCN(C)C)Cc2ccccc21)c1ccccn1,1.35
7,O=C(O)c1ccccc1Nc1ccccc1,2.81
8,Cc1cc(O)c(C)c2c1Oc1c(C)c(O)cc(C)c1C(=O)O2,-6.49
9,CC(/C=C/C1(O)C(C)CC(O)CC1(C)C)OC1OC(CO)C(O)C(O)C1O (stereo not drawn),0.819
10,NCCCCCc1cnc[nH]1,-0.662
11,CCCCCCCNS(=O)(=O)c1cccc2c(Cl)cccc12,0.986
12,COC(=O)Nc1nc2cc(Sc3ccccc3)ccc2[nH]1,-2.59 ± 3.9
13,Cc1cc(=O)oc2c(O)c(O)ccc12,1.41
14,CC1(C)CCC(CN2CCN(c3ccc(C(=O)NS(=O)(=O)c4ccc(NCC5CCOCC5)c([N+](=O)[O-])c4)c(Oc4cnc5[nH]ccc5c4)c3)CC2)=C(c2ccc(Cl)cc2)C1,6.74
15,N=C(N)NCCNS(=O)(=O)c1cccc2cnccc12,5.63
16,CC(=O)O[C@@H]1[C@@H](O)[C@H](C)O[C@@H](Oc2c(-c3ccc(O)cc3)oc3cc(O[C@@H]4O[C@@H](C)[C@H](O)[C@@H](O)[C@H]4O)cc(O)c3c2=O)[C@@H]1O,1.24
17,C=C(COC(=O)C(C)C)C1Oc2cc(C(C)=O)ccc2C1OC(=O)C(C)C (stereo not drawn),1.56
18,C/C=C(/C)C(=O)O[C@H]1C=C(C)C[C@H](OC(=O)c2ccc(O)cc2)C2[C@](O)(C(C)C)CC[C@@]21C (stereo partly drawn),-3.37
19,CC(=O)O[C@H]1C(=O)[C@@]2(C)[C@H]([C@H](OC(=O)c3ccccc3)[C@]3(O)C[C@H](OC(=O)[C@H](O)[C@@H](NC(=O)c4ccccc4)c4ccccc4)C(C)=C1C3(C)C)[C@]1(OC(C)=O)CO[C@@H]1C[C@@H]2O,-5.5
20,CC(Nc1nc(N2CCCC2)nc2ccccc12)c1ccccc1 (stereo not drawn),-7.72

row,Compound,cell shape (Z-score)
1,COC(=O)C(CCCNC(=N)N)NC(=O)CCCc1c(-c2ccccc2)[nH]c2c(F)cc(F)cc12 (stereo not drawn),6.11
2,CC1OC(O[C@H]2CC[C@@]3(C)C(CC[C@]4(C)C3CC=C3C5CC(C)(C)CC[C@]5(C(=O)OC5OC(CO)C(OC6OC(CO)C(O)C(O)C6O)C(O)C5O)CC[C@]34C)C2(C)C)C(O)C(O)C1OC1OCC(O)(COC2OCC(O)C(OC3OCC(OC4OCC(O)(CO)C4O)C(O)C3O)C2O)C1O (stereo partly drawn),0.323
3,Cn1c(=O)c2c(n(C)c1=O)n(C)c(=O)n2C,0.458
4,CC/C(=C(/CC)c1ccc(O)cc1)c1ccc(O)cc1,1.77
5,CCOC(=O)C1=C(C)NC(C)=C(C(=O)OC)C1c1cccc([N+](=O)[O-])c1 (stereo not drawn),1.64
6,CC(C)n1cnc2c(NCc3ccccc3O)nc(NCCCO)nc21,3.13
7,CC(=O)O[C@@H]1CC2C(C)(C)[C@H](O)CC[C@]2(C)C2CC[C@@]3(C)[C@H](c4ccoc4)OC(=O)C4OC43[C@@]21C (stereo partly drawn),2.33
8,CC(C)=CCC1Cc2c(cc(O)c(C(=O)C(C)C)c2O)OC1(C)C (stereo not drawn),3.41
9,CC(C)CC1NC(=O)C2CCCN2C1=O (stereo not drawn),2.84
10,CO[C@@H]1CC(OC2CCC3(C)C(CCC45CCC(C6=CC(=O)OC6)C(C)(CCC43)C5=O)C2)O[C@H](C)[C@@H]1O[C@@H]1O[C@H](CO[C@@H]2O[C@H](CO)[C@@H](O)[C@H](O)[C@H]2O)[C@@H](O)[C@H](O)[C@H]1O (stereo partly drawn),1.71
11,CNCCC(Oc1ccccc1OC)c1ccccc1 (stereo not drawn),1.09
12,CCOc1ccc(Cc2cc([C@@H]3O[C@H](CO)[C@@H](O)[C@H](O)[C@H]3O)ccc2Cl)cc1,-0.0179
13,O=C(/C=C/c1ccccc1)CC(=O)/C=C/c1ccccc1,-8.63
14,O=C(CCCc1ccc(-c2ccccc2F)cc1)Nc1ccc(O)cc1,-4.74
15,CN1CCN(CCOc2cc(OC3CCOCC3)c3c(Nc4c(Cl)ccc5c4OCO5)ncnc3c2)CC1,5.59
16,CCCOc1ccc2[nH]c(NC(=O)OC)nc2c1,-1.59
17,C=CC(=O)Nc1cccc(Sc2nc(Nc3ccc(N4CCN(C)CC4)cc3)ncc2Cl)c1,0.842
18,Cc1cc2nc3c(=O)[nH]c(=O)nc-3n(C)c2cc1C=O,-7.12
